Reference: PubChem BioAssay (EPA / NIEHS)
Active and inactive are the calls of the source. Rule for the calls: active = hit-call score of the fitted dose curve at least 0.9, where 1 is the maximum; inactive = score below 0.9.

Read-out: Interleukin-8 (IL8), CXCL8 (gene 3576)
Experiment: BSK_LPS_IL8: BioMAP Diversity Plus: LPS Assay for Interleukin-8 (IL8) Biomarker Activity (AID 2283078)
Conditions: primary human HUVEC with PBMC; actives raise or lower the signal
Method in brief: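 Human umbilical vein endothelial cells co-cultured with PBMC were stimulated with LPS; IL-8 levels were measured by ELISA 24 h after chemical dosing. Activity was fitted bidirectionally against DMSO as negative control and baseline.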

Compound | AC50 | outcome
O=C1C(Cl)=C(Cl)C(=O)C(Cl)=C1Cl | 29 µM (active) | –
N#CCCCCC#N | – | inactive
CC(C)(c1cc(Cl)c(O)c(Cl)c1)c1cc(Cl)c(O)c(Cl)c1 | 32.5 µM (active) | –
COCC(=O)N(c1c(C)cccc1C)N1CCOC1=O | – | inactive
CC(C)CCCCCCCOP(=O)(Oc1ccccc1)Oc1ccccc1 | – | inactive
C=CCN(CC=C)C(=O)C(Cl)Cl | – | inactive
c1ccc(Nc2ccc3ccccc3c2)cc1 | – | inactive
Cc1ccc(OP(=O)(Oc2ccc(C)cc2)Oc2ccc(C)cc2)cc1 (tested in a mixture with another compound) | 11.8 µM (active) | –
O=S(=O)(c1ccccc1)c1ccccc1 | – | inactive
CC(=O)/C=C/c1ccccc1 | 20 µM (active) | –

Read-out: not listed separately
Experiment: BSK_LPS_SRB: Viability Assessment in the BioMAP Diversity Plus: LPS Assay (AID 2283079);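 note: total protein by sulforhodamine B absorbance as a cytotoxicity measure; measured one day after compound addition; fitted in both directions against DMSO so loss or gain of signal counts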
Conditions: primary human HUVEC with PBMC
Method in brief: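 Human umbilical vein endothelial cells co-cultured with PBMC (LPS system) were dosed for 24 h. Total protein was stained with 0.1% sulforhodamine B after 10% TCA fixation, read at 560 nm, and fitted bidirectionally against DMSO baseline.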

Compound | AC50 | outcome
O=C1C(Cl)=C(Cl)C(=O)C(Cl)=C1Cl | 32.2 µM (active) | –
N#CCCCCC#N | – | inactive
CC(C)(c1cc(Cl)c(O)c(Cl)c1)c1cc(Cl)c(O)c(Cl)c1 | 31.7 µM (active) | –
COCC(=O)N(c1c(C)cccc1C)N1CCOC1=O | – | inactive
CC(C)CCCCCCCOP(=O)(Oc1ccccc1)Oc1ccccc1 | 23.7 µM (active) | –
C=CCN(CC=C)C(=O)C(Cl)Cl | – | inactive
c1ccc(Nc2ccc3ccccc3c2)cc1 | – | inactive
Cc1ccc(OP(=O)(Oc2ccc(C)cc2)Oc2ccc(C)cc2)cc1 (tested in a mixture with another compound) | 20 µM (active) | –
O=S(=O)(c1ccccc1)c1ccccc1 | – | inactive
CC(=O)/C=C/c1ccccc1 | – | inactive

Read-out: Interleukin-1 alpha (IL1a), IL1A (gene 3552)
Experiment: BSK_LPS_IL1a: BioMAP Diversity Plus: LPS Assay for Interleukin-1 alpha (IL1a) Biomarker Activity (AID 2283080)
Conditions: primary human HUVEC with PBMC; actives raise or lower the signal
Method in brief: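 Human umbilical vein endothelial cells co-cultured with peripheral blood mononuclear cells were LPS-stimulated and exposed to test chemicals for 24 h. IL-1 alpha was quantified by ELISA, with bidirectional curve fitting against DMSO as the negative control and baseline.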

Compound | AC50 | outcome
O=C1C(Cl)=C(Cl)C(=O)C(Cl)=C1Cl | 14 µM (active) | –
N#CCCCCC#N | – | inactive
CC(C)(c1cc(Cl)c(O)c(Cl)c1)c1cc(Cl)c(O)c(Cl)c1 | 31.5 µM (active) | –
COCC(=O)N(c1c(C)cccc1C)N1CCOC1=O | – | inactive
CC(C)CCCCCCCOP(=O)(Oc1ccccc1)Oc1ccccc1 | 27.3 µM (active) | –
C=CCN(CC=C)C(=O)C(Cl)Cl | – | inactive
c1ccc(Nc2ccc3ccccc3c2)cc1 | – | inactive
Cc1ccc(OP(=O)(Oc2ccc(C)cc2)Oc2ccc(C)cc2)cc1 (tested in a mixture with another compound) | 4.74 µM (active) | –
O=S(=O)(c1ccccc1)c1ccccc1 | – | inactive
CC(=O)/C=C/c1ccccc1 | 20 µM (active) | –

Read-out: Monocyte Chemoattractant Protein-1 (MCP1), CCL2 (gene 6347)
Experiment: BSK_LPS_MCP1: BioMAP Diversity Plus: LPS Assay for Monocyte Chemoattractant Protein-1 (MCP1) Biomarker Activity (AID 2283081);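 for AC50: secreted MCP-1 protein quantified by ELISA in culture supernatant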
Conditions: primary human HUVEC with PBMC; actives raise or lower the signal
Method in brief: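 HUVEC plus PBMC co-culture (human primary cells, LPS system) exposed to test chemical for 24 h; MCP-1 measured by ELISA. Bidirectional curve fitting against DMSO baseline; parallel SRB total-protein staining flags overt cytotoxicity.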

Compound | AC50 | outcome
O=C1C(Cl)=C(Cl)C(=O)C(Cl)=C1Cl | 30.8 µM (active) | –
N#CCCCCC#N | – | inactive
CC(C)(c1cc(Cl)c(O)c(Cl)c1)c1cc(Cl)c(O)c(Cl)c1 | 31.3 µM (active) | –
COCC(=O)N(c1c(C)cccc1C)N1CCOC1=O | – | inactive
CC(C)CCCCCCCOP(=O)(Oc1ccccc1)Oc1ccccc1 | 20 µM (active) | –
C=CCN(CC=C)C(=O)C(Cl)Cl | – | inactive
c1ccc(Nc2ccc3ccccc3c2)cc1 | – | inactive
Cc1ccc(OP(=O)(Oc2ccc(C)cc2)Oc2ccc(C)cc2)cc1 (tested in a mixture with another compound) | – | inactive
O=S(=O)(c1ccccc1)c1ccccc1 | – | inactive
CC(=O)/C=C/c1ccccc1 | – | inactive

Read-out: not listed separately
Experiment: BSK_LPS_PGE2: BioMAP Diversity Plus: LPS Assay for Prostaglandin E2 (PGE2) Biomarker Activity (AID 2283082);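 for AC50: secreted prostaglandin E2 measured by ELISA in LPS-stimulated co-culture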
Conditions: primary human HUVEC with PBMC; actives raise or lower the signal
Method in brief: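 HUVEC plus human PBMC co-culture stimulated with LPS; secreted PGE2 quantified by ELISA 24 h after chemical dosing. Activity fitted bidirectionally against DMSO baseline; parallel SRB staining (0.1% SRB after 10% TCA fixation, 560 nm) flags overt cytotoxicity.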

Compound | outcome | AC50
O=C1C(Cl)=C(Cl)C(=O)C(Cl)=C1Cl | inactive | –
N#CCCCCC#N | inactive | –
CC(C)(c1cc(Cl)c(O)c(Cl)c1)c1cc(Cl)c(O)c(Cl)c1 | – | 22.9 µM (active)
COCC(=O)N(c1c(C)cccc1C)N1CCOC1=O | inactive | –
CC(C)CCCCCCCOP(=O)(Oc1ccccc1)Oc1ccccc1 | – | 13.6 µM (active)
C=CCN(CC=C)C(=O)C(Cl)Cl | inactive | –
c1ccc(Nc2ccc3ccccc3c2)cc1 | – | 20 µM (active)
Cc1ccc(OP(=O)(Oc2ccc(C)cc2)Oc2ccc(C)cc2)cc1 (tested in a mixture with another compound) | inactive | –
O=S(=O)(c1ccccc1)c1ccccc1 | inactive | –
CC(=O)/C=C/c1ccccc1 | inactive | –

Read-out: Macrophage colony-stimulating factor (MCSF), CSF1 (gene 1435)
Experiment: BSK_LPS_MCSF: BioMAP Diversity Plus: LPS Assay for Macrophage colony-stimulating factor (MCSF) Biomarker Activity (AID 2283083)
Conditions: primary human HUVEC with PBMC; actives raise or lower the signal
Method in brief: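 Human umbilical vein endothelial cells co-cultured with peripheral blood mononuclear cells were exposed to compound for 24 h. M-CSF levels were measured by ELISA, and bidirectional curve fitting used DMSO as the negative control and baseline.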

Compound | AC50 | outcome
O=C1C(Cl)=C(Cl)C(=O)C(Cl)=C1Cl | 25.2 µM (active) | –
N#CCCCCC#N | – | inactive
CC(C)(c1cc(Cl)c(O)c(Cl)c1)c1cc(Cl)c(O)c(Cl)c1 | 17.2 µM (active) | –
COCC(=O)N(c1c(C)cccc1C)N1CCOC1=O | – | inactive
CC(C)CCCCCCCOP(=O)(Oc1ccccc1)Oc1ccccc1 | 15.3 µM (active) | –
C=CCN(CC=C)C(=O)C(Cl)Cl | – | inactive
c1ccc(Nc2ccc3ccccc3c2)cc1 | – | inactive
Cc1ccc(OP(=O)(Oc2ccc(C)cc2)Oc2ccc(C)cc2)cc1 (tested in a mixture with another compound) | 16.1 µM (active) | –
O=S(=O)(c1ccccc1)c1ccccc1 | – | inactive
CC(=O)/C=C/c1ccccc1 | 16.9 µM (active) | –

Read-out: Tissue Factor, F3 (gene 2152)
Experiment: BSK_LPS_TissueFactor: BioMAP Diversity Plus: LPS Assay for Tissue Factor Biomarker Activity (AID 2283084)
Conditions: primary human HUVEC with PBMC; actives raise or lower the signal
Method in brief: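 Human umbilical vein endothelial cells co-cultured with peripheral blood mononuclear cells were dosed and stimulated with LPS. Cell-surface CD142 was quantified by ELISA at 24 h. Activity was fitted bidirectionally against DMSO baseline.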

Compound | AC50 | outcome
O=C1C(Cl)=C(Cl)C(=O)C(Cl)=C1Cl | 30.1 µM (active) | –
N#CCCCCC#N | – | inactive
CC(C)(c1cc(Cl)c(O)c(Cl)c1)c1cc(Cl)c(O)c(Cl)c1 | 31.3 µM (active) | –
COCC(=O)N(c1c(C)cccc1C)N1CCOC1=O | – | inactive
CC(C)CCCCCCCOP(=O)(Oc1ccccc1)Oc1ccccc1 | 31 µM (active) | –
C=CCN(CC=C)C(=O)C(Cl)Cl | – | inactive
c1ccc(Nc2ccc3ccccc3c2)cc1 | – | inactive
Cc1ccc(OP(=O)(Oc2ccc(C)cc2)Oc2ccc(C)cc2)cc1 (tested in a mixture with another compound) | – | inactive
O=S(=O)(c1ccccc1)c1ccccc1 | – | inactive
CC(=O)/C=C/c1ccccc1 | – | inactive
